# About 14,000 (4.5%) of roughly 310,000 compounds showed an effect of 50% or more. The effect is printed as a negative number. The list comes from a sample in which strong results are over-represented; it also holds similar structures and randomly drawn compounds.
# Biological target: human ether-à-go-go-related gene (hERG) potassium channel (human, UniProt Q12809)
# Assay: primary screen, population patch clamp on CHO cells stably expressing hERG; higher = less effect of the substance
# Description: Briefly, Chinese hamster ovary (CHO) cells stably expressing the hERG channel were dislodged from tissue culture flasks and dispensed into PPC plates. […] During the recording, background leak currents were estimated by a 100 ms step to -80 mV from an initial holding potential of -70 mV and subtracted from the subsequent current measurement. The campaign was conducted in two phases using slight differences in recording protocol. In the first phase, the initial voltage pulse used a 100 ms step to -30 mV from a holding potential of -70 mV, a 2 s conditioning step to +25 mV, and a 2 s test step to -30 mV. During the second phase of the screen, the potential during the conditioning step was raised to +45 mV. In both phases of the campaign, a secondary voltage pulse was applied using the same parameters as the second phase initial pulse. The initial and secondary pulses were applied in the absence of compound, and upon application of 1 μM and 10 μM test concentrations. […]
# 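Note: peak tail current of the secondary pulse compared with the same well before compound.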
# human ether-à-go-go-related gene (hERG) potassium channel, sequence (Q12809 whole entry, looked up): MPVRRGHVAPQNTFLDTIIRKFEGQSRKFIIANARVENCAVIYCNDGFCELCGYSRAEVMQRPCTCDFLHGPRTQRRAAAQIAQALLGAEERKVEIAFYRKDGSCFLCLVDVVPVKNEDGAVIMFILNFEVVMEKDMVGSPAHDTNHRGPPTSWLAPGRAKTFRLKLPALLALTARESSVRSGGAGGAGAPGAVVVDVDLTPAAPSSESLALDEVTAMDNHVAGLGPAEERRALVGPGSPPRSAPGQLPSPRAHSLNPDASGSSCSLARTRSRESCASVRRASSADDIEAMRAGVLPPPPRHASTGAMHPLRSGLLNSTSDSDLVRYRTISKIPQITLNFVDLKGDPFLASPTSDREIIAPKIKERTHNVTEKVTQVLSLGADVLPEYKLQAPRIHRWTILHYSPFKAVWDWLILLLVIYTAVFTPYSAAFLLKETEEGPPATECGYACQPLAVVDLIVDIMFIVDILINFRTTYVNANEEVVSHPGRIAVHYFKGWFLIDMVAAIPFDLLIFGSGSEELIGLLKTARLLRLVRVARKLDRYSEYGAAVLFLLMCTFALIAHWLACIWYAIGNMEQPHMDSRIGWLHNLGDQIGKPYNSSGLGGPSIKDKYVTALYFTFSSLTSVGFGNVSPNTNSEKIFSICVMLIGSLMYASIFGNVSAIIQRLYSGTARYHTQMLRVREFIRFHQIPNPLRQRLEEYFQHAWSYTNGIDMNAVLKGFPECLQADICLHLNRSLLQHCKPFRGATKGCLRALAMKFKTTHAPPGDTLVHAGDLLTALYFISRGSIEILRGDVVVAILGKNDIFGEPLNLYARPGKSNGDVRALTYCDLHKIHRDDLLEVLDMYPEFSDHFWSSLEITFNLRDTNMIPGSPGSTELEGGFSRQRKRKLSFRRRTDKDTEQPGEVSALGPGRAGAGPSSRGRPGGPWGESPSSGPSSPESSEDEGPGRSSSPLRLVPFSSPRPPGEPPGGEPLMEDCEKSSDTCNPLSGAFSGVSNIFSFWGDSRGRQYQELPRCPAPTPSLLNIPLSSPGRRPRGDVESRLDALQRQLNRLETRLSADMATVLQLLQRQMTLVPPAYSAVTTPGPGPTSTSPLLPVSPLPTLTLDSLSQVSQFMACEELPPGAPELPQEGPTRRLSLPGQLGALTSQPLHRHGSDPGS
row,Compound,"hERG current change (%, negative = inhibition) at 10uM [%]"
1,Cc1ccc(CSc2nc3c(c(N(C)C)n2)CCCC3)cc1,-5.63
2,O=C1CSC(c2cn(-c3ccccc3)nc2-c2cc3ccccc3o2)N1Cc1ccccc1 (centres unmarked),-6.82
3,COc1ccc(/C=N/NC(=O)C(C)n2nnc3ccccc32)cc1OC (centres unmarked),2.4
4,CC(Nc1nc(N2CCNCC2)nc2ccccc12)c1ccccc1 (centres unmarked),-66.2
5,O=C(Nc1ccccc1)C1=C[C@H](c2coc3ccccc3c2=O)C[C@H](OCCCCO)O1,-70.3
6,COC(=O)c1c(NC(=O)CSc2nnc(-c3cccnc3)n2Cc2ccco2)sc(C)c1C,-59.3
7,COc1cc(NC(=O)c2cc([N+](=O)[O-])ccc2NC(=O)CNC2CCCCC2C)cc(OC)c1 (centres unmarked),20.3
8,COc1cc(OC)c(NC(=O)CN(C)S(=O)(=O)c2ccc(-c3ccc(=O)[nH]n3)s2)cc1Cl,-56.5
9,O=C(NCC(c1ccco1)N1CCCC1)c1cccc(NS(=O)(=O)c2ccccc2)c1 (centres unmarked),-5.9
10,CSc1ccccc1NC(=O)CN(C)C(=O)Cc1c[nH]c2ccccc12,-0.585
11,COCc1cc(=O)[nH]c(Nc2nc3ccc(C)cc3o2)n1,-10.3
12,Cc1ccc(-c2nnn(CC(=O)N(Cc3cccs3)C(C(=O)NC(C)(C)C)c3ccco3)n2)o1 (centres unmarked),14.4
13,CCCc1ccc(OCC(=O)Nc2cc(S(=O)(=O)CC)ccc2O)cc1,-58.1
14,CC(=O)NC(CC(=O)N1CCN(C(C)=O)CC1)c1ccccc1 (centres unmarked),27
15,COCCCNC(=O)CSc1nc2cc(C(=O)NCCOC)ccc2c(=O)n1Cc1ccc2c(c1)OCO2,-4.37
16,CC(C)=CCN1CCN(Cc2cc(CC(C)C)n[nH]2)CC1CCO (centres unmarked),-9.57
17,CC(C)(C)c1ccc(COc2ccsc2C(=O)O)cc1,-6.72
18,CCc1ccccc1NC(=O)CSc1nc(-c2ccccc2)nn1C(=O)c1cccc([N+](=O)[O-])c1,-0.129
19,CCOc1ccc(C(=O)NC(=S)NCc2cccnc2)cc1[N+](=O)[O-],-2.86
20,CC(C)N(CCn1cnc2c([nH]c3ccccc32)c1=O)C(C)C,-68.1
21,C/C(=N\Nc1nc(N2CCOCC2)nc(N2CCOCC2)n1)c1cccc([N+](=O)[O-])c1,-4.76
22,Cn1c(N)c(C(=O)COC(=O)c2ccc([N+](=O)[O-])o2)c(=O)n(C)c1=O,-34.6
23,Cc1cc(N2CCC(C(=O)Nc3ccc(F)cc3)CC2)nc(-c2ccccc2)n1,-32.9
24,CCOC(=O)c1sc(=S)n(C)c1C,12
25,COC(=O)c1cccc(NC(=O)CCNC(=O)c2ccc([N+](=O)[O-])cc2)c1,-48
26,CC(C)N(CCCNC(=O)CC1Oc2ccccc2NC1=O)Cc1ccccc1 (centres unmarked),-26.3
27,Cc1nn(C)cc1CN1CCC(n2nccc2NC(=O)CCCc2ccccc2)CC1,-3.27

row,Compound,"hERG current change (%, negative = inhibition) at 10uM [%]"
1,CCCCn1c2c(c(=O)n(C)c1=O)C(CC(=O)OCC(=O)Nc1cccc(C(F)(F)F)c1)C(=O)N2 (centres unmarked),-5.56
2,Cc1cc(NC(=O)C2CCCN(S(=O)(=O)c3c(C)noc3C)C2)no1 (centres unmarked),-0.534
3,COc1ccc(NC(=O)N2CCCC(c3nc(-c4ccc(OC)cc4)no3)C2)cc1 (centres unmarked),-4.38
4,COc1ccc(C(=O)N/C(=C\c2cn(C)c3ccccc23)C(=O)N2CCN(C)CC2)cc1,-7.61
5,OCC[C@H]1C[C@H](O)[C@@H](O)[C@]2(OCc3ccccc32)O1,11.9
6,COc1ccc(Br)cc1CN1C(=O)NC2(CCCCCC2)C1=O,10.4
7,COc1ccc(C(C)=O)cc1COC(=O)CNC(=O)c1cc(C)cc(C)c1,-11.7
8,COc1cc(Cl)c(C)cc1NC(=O)c1ccc2c(c1)OCO2,19
9,NNc1nc(-c2ccccc2Cl)nc2ccccc12,11.1
10,O=C(O)c1ccccc1C(=O)c1ccc2c(c1)N(Cc1cccc(F)c1)C(=O)CO2,-18.1
11,CCOc1cc(/C=C2/C(=N)N3C(=NC2=O)SN=C3S(=O)(=O)C(C)C)ccc1OC(=O)c1ccco1,3.02
12,COCC(=O)OCC(=O)N1N=C(c2ccc(Cl)cc2)CC1c1ccco1 (centres unmarked),-28.1
13,CC(=O)Nc1ccc(Nc2ncnc3c2cnn3-c2cccc(C)c2)cc1,10
14,COc1cccc(N2CCN(S(=O)(=O)c3cc4c(cc3Cl)NC(=O)CO4)CC2)c1,12
15,COCCCn1c(=O)c2sccc2n2c(CCCC(=O)NCc3cccc(OC)c3)nnc12,-6.59
16,CN(C)C(=O)Oc1ccc(OCc2n(C)c3ccccc3[n+]2C)cc1.[Cl-],5.79
17,O=C1NC(=O)/C(=C\c2ccc(Br)o2)S1,21
18,COc1ccc(C(=O)N2CCN(CCNC(=O)C(=O)Nc3ccc(F)cc3)CC2)cc1OC,-61.5
19,O=c1c2ccccc2nc(-c2ccco2)n1CCCn1ccnc1,-53.9
20,CN1c2ccccc2C(C)(C)C12C=Cc1cc(O)ccc1O2 (centres unmarked),-5.61
21,Cc1ccc(C)n1CCN1CCN(C(=O)CC#N)CC1,16.3
22,COc1ccc(S(=O)(=O)CCC(=O)Nc2c(C)cccc2C)cc1,23
23,COc1ccc(/C=C2\SC(=O)N(CCNC(=O)Cc3coc4cc(C)ccc34)C2=O)cc1OC,4.76
24,OC(C#CCCN1CCCCC1)(c1ccccc1)c1ccccc1,-53.8
25,c1cnc2ccc(C(c3nnnn3C3CCCCC3)N3CCN4CCCC4C3)cc2c1 (centres unmarked),-109
26,CSc1ccccc1OCc1cc(C(=O)N2CCSCC2)no1,0.366
27,Cc1ccc(C(CNC(=O)Nc2ccccc2)N2CCN(C)CC2)cc1 (centres unmarked),-28.9

row,Compound,"hERG current change (%, negative = inhibition) at 10uM [%]"
1,CC1=C(C(=O)NC2CC(C)(C)Cc3c2cnn3-c2cccc(F)c2)OCCO1 (centres unmarked),-43.5
2,C#CCSc1nc(-c2ccccc2)cc(C(F)(F)F)c1C#N,7.12
3,O=C(CN1CCC(n2nnc3cc(C(F)(F)F)ccc32)CC1)Nc1ccc2c(c1)OCCO2,-36.5
4,COc1ccccc1/C=C1\SC(=O)N(CC(=O)N(C)C2CCS(=O)(=O)C2)C1=O (centres unmarked),11.5
5,O=C(c1ccccc1Cl)N1CCN(Cc2ccc3c(c2)OCO3)CC1,-21.1
6,Cc1ccc2c(c1)sc(-c1ccc(N(C)C)cc1)[n+]2C.[I-],-60
7,CCN1CCN(C(=O)CCNC(=O)Cn2ccc3ccccc3c2=O)CC1,13.9
8,Cc1cc(C)nc(NS(=O)(=O)c2ccc(N3Cc4ccccc4C3=O)cc2)n1,12.2
9,CC(=O)N1CCN(c2ccc(NC(=O)c3cccc(C)c3)cc2)CC1,18.5
10,O=C(Cc1ccccc1)Nc1ccc(NC(=O)c2ccc(Br)cc2)cc1,15.4
11,O=C(Nc1ccc(-n2cccn2)cc1)C1CCN(Cc2ccsc2)CC1,-81.1
12,O=C(NC1CCCCC1)c1ccc(S(=O)(=O)c2ccccc2Cl)c([N+](=O)[O-])c1,1.94
13,O=[N+]([O-])c1cccc(/C=N/N2CCN(Cc3ccccc3)CC2)c1,-0.159
14,O=C(CN1C(=O)/C(=C/c2ccc(C(F)(F)F)cc2)Sc2ccccc21)NCCCN1CCOCC1,-65.6
15,CN(C)C(C)(C)C#CCC(c1ccccc1)c1ccccc1.Cl,-55.9
16,COc1cc(/C=N/NC(=O)CCN2CCCCC2)ccc1O,-12
17,Nc1cc(N)cc(C(=O)Nc2ccc3c(c2)C(=O)NC3=O)c1,12.1
18,C/C(=N\OCC(=O)NC12CC3CC(CC(C3)C1)C2)c1cc2ccccc2o1,5.38
19,C=CCOc1ccccc1CN1CCCN(C)CC1,6.51
20,CCCCCCCC[n+]1cccc2c3ccccc3ccc21.[I-],-84.3
21,NC(=O)Cn1c(=O)n(CCCC(=O)NC2CCN(Cc3ccccc3)CC2)c(=O)c2ccccc21,-6.48
22,O=C(c1ccc(COc2ccc3c(c2)CCC3)o1)N1CCN(c2ccccc2)CC1,15.5
23,CN(c1ccc(C(=O)N2CCOCC2)cc1)S(=O)(=O)c1ccc(Cl)cc1,-34.2
24,Cc1ccccc1OCCCN1CCCC1,-14.4
25,CCCOc1ccc(-c2c(C(=O)N/N=C/c3ccccc3OCC)nnn2-c2nonc2N)cc1,22.7
26,Cc1ccc(S(=O)(=O)N2[C@@H](c3cccc(Cl)c3)C(C(=O)O)=CC[C@H]2c2cccs2)cc1,13.7
